According to ChEMBL document CHEMBL3988442, “University of Dundee, Small-Polar-MMV Screening Library” (2021):
For some of these results: Potency and affinity values are given separately.

Assays:
Set-up in all cases: scale not given: direction of the effect not stated beside the values
[1] = molecular target: Protein translocase subunit SecA (Escherichia coli (strain K12)) (UniProt P10408); assay: Assay to Identify E. coli SecA ATPase Inhibitors; format: functional; details: 30 µM
[2] = molecular target: T1, Ubiquitin-activating enzyme e1, putative (Leishmania donovani (strain BPK282A1)) (UniProt E9BSI1); assay: Leishmania donovani Ubiquitin Activating Enzyme (LdE1); format: functional; details: 30 µM
T1 sequence (whole entry): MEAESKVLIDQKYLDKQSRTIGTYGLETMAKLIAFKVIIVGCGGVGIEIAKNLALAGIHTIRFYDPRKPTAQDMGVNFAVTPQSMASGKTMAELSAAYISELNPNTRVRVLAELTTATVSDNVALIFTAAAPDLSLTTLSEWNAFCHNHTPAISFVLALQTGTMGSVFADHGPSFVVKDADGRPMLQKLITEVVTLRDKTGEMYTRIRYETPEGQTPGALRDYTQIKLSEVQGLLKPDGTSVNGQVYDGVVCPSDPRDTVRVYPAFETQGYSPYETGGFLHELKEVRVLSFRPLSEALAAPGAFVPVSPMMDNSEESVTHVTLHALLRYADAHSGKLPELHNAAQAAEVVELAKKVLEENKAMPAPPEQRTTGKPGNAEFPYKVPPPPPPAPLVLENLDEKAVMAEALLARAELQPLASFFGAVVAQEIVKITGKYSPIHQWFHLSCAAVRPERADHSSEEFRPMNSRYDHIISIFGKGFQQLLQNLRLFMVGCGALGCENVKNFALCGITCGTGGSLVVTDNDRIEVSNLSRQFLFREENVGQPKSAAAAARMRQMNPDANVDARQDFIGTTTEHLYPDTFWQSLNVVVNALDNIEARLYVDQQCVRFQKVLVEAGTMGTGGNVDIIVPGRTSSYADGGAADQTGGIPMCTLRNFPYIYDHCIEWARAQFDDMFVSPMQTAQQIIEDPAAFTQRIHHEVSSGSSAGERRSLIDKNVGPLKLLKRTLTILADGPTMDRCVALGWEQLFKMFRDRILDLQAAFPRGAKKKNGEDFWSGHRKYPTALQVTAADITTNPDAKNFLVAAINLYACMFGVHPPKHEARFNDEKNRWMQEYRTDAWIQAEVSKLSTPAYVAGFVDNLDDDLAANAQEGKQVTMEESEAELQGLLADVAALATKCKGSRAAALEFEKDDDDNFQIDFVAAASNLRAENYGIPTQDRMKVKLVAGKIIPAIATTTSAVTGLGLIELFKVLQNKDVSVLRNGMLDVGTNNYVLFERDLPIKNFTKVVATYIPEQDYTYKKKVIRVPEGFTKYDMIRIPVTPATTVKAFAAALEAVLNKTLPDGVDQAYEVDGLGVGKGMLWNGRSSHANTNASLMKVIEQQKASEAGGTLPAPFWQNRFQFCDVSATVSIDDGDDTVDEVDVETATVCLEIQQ

[3] = molecular target: AMP-activated protein kinase, AMPK (Homo sapiens) (UniProt P54646+O43741+P54619+Q9UGJ0+Q9Y478+Q13131+Q9UGI9); assay: AMP-dependent Kinase enzyme assay. An in vitro enzyme assay that detects ADP turnover that is directly proportional to AMPK activity. This uses naive AMPK that is activated during the assay with MK-8722; format: functional; details: 30 µM
[4] = molecular target: Sialic acid-binding Ig-like lectin 9 (Homo sapiens) (UniProt Q9Y336); assay: Hs-Siglec9 ALPHAscreen SOP 20170721; details: 10 µM
Trypanosoma cruzi = assay: Trypanosoma cruzi phosphomannomutase and mannose-1-phosphate guanylyltransferase assay; format: functional; details: 10 µM
[5] = molecular target: T2, Arginase-2, mitochondrial (Homo sapiens) (UniProt P78540); assay: in vitro enzyme assay to detect the production of urea directly proportional to the activity of Arginase II; format: functional; details: 33.3 µM; further: in the data most compounds retested in dose-response had high values
T2 sequence (whole entry): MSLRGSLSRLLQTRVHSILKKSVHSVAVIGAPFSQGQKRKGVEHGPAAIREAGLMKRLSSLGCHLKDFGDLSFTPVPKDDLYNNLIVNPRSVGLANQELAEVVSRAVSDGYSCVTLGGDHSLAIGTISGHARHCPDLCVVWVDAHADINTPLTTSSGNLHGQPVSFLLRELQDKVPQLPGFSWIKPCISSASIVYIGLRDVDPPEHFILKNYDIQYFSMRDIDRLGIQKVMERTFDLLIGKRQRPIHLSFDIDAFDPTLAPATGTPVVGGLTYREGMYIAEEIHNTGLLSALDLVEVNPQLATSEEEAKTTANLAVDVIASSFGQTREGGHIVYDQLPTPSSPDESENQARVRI

[6] = molecular target: T3, Proteasome subunit beta (Trypanosoma cruzi) (UniProt O96673); assay: Trypanosoma cruzi proteasome chymotrypsin-like activity (TcProtChymo) assay.; further: in the data most compounds retested in dose-response had high values; format: functional; details: 9.37 µM
T3 sequence (whole entry): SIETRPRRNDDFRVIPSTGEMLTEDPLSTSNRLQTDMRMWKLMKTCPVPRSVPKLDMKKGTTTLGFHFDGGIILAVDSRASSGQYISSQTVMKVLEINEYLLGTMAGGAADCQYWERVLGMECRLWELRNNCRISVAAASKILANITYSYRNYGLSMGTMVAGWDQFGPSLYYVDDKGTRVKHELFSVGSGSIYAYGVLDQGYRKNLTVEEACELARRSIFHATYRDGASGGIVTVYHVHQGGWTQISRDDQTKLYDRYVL

Homo sapiens = species: Homo sapiens; assay: To identify inhibition of the IFN signalling (Jak-Stat) pathway via expression of an eGFP reporter gene under the control of an IFN-stimulated response element (ISRE) containing MxA promoter.; format: functional; details: 30 µM
[7] = molecular target: T4, Tyrosyl-tRNA synthetase, putative (Trypanosoma cruzi (strain CL Brener)) (UniProt Q4DSP6); assay: Trypanosoma cruzi tyrosyl tRNA synthetase (TcYRS) _High Tyrosine SOP; format: functional; details: 30 µM; further: in the data most compounds retested in dose-response had high values
T4 sequence (whole entry): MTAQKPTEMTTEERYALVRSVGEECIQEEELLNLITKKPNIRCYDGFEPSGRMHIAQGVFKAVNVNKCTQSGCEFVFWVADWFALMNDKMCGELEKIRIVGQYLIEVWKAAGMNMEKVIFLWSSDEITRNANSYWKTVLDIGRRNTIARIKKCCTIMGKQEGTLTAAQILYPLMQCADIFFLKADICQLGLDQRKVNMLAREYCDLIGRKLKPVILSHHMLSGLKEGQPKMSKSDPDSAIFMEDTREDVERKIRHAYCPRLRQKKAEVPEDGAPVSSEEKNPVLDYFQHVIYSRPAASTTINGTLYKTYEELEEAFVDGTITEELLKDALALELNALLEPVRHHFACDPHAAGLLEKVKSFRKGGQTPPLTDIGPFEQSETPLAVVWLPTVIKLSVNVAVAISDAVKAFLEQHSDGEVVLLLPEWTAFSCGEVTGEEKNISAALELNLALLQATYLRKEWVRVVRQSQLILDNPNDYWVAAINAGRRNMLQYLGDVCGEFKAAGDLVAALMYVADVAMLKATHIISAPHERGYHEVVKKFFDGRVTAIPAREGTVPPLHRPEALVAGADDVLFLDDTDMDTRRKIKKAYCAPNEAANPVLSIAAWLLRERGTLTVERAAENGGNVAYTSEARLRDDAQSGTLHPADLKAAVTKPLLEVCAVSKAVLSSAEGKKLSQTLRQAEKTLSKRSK

[8] = molecular target: T4, Tyrosyl-tRNA synthetase, putative (Trypanosoma cruzi (strain CL Brener)); assay: Trypanosoma cruzi tyrosyl tRNA synthetase (TcYRS) SOP; format: functional; details: 30 µM
[9] = molecular target: Chromo domain-containing protein 1 (Saccharomyces cerevisiae (strain ATCC 204508 / S288c) (Baker's yeast)) (UniProt P32657); assay: ScCHD-1 Enzyme Inhibition Assay; format: functional; details: 30 µM; further: in the data most compounds retested in dose-response had high values
Chromo domain-containing protein 1 (Saccharomyces cerevisiae (strain ATCC 204508 / S288c) (Baker's yeast)), sequence (P32657 whole entry, the tested form may be a part): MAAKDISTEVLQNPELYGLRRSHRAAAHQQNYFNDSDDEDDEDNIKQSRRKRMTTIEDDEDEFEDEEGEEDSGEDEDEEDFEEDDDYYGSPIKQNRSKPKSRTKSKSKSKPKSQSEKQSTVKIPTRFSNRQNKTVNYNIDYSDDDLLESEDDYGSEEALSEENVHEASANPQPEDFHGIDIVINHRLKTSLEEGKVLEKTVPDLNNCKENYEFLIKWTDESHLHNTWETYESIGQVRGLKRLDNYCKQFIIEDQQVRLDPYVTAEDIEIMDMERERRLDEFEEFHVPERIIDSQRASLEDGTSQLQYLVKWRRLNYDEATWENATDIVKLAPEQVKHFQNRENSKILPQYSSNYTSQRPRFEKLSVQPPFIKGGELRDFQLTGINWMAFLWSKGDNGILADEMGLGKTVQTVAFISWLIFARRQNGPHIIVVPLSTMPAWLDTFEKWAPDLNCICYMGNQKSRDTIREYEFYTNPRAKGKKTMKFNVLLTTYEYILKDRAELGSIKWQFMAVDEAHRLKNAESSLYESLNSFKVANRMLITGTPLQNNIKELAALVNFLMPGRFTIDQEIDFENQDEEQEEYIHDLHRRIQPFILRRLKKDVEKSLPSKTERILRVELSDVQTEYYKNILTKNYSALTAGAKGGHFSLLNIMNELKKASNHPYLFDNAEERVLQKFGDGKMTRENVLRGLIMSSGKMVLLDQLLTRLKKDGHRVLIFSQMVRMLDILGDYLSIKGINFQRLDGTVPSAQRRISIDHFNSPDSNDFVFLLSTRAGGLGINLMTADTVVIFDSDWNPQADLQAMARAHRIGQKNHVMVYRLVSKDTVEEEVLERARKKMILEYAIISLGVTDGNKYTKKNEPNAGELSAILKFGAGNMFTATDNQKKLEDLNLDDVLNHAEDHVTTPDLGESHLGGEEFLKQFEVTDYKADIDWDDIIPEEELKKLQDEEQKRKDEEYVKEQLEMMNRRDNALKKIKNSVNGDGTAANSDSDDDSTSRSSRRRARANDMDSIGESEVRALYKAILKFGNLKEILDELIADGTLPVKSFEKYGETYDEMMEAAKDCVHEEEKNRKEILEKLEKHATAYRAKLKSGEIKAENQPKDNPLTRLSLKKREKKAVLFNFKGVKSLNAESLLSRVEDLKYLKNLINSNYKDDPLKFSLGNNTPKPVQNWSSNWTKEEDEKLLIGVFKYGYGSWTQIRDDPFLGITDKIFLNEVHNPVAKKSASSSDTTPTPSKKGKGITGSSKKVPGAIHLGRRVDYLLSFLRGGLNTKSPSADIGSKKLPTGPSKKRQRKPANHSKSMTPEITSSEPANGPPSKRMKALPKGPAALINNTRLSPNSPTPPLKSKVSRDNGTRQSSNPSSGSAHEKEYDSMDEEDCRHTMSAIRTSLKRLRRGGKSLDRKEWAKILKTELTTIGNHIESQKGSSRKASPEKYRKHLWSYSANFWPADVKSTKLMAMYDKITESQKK

Protein translocase subunit SecA (Escherichia coli (strain K12)), sequence (P10408 whole entry): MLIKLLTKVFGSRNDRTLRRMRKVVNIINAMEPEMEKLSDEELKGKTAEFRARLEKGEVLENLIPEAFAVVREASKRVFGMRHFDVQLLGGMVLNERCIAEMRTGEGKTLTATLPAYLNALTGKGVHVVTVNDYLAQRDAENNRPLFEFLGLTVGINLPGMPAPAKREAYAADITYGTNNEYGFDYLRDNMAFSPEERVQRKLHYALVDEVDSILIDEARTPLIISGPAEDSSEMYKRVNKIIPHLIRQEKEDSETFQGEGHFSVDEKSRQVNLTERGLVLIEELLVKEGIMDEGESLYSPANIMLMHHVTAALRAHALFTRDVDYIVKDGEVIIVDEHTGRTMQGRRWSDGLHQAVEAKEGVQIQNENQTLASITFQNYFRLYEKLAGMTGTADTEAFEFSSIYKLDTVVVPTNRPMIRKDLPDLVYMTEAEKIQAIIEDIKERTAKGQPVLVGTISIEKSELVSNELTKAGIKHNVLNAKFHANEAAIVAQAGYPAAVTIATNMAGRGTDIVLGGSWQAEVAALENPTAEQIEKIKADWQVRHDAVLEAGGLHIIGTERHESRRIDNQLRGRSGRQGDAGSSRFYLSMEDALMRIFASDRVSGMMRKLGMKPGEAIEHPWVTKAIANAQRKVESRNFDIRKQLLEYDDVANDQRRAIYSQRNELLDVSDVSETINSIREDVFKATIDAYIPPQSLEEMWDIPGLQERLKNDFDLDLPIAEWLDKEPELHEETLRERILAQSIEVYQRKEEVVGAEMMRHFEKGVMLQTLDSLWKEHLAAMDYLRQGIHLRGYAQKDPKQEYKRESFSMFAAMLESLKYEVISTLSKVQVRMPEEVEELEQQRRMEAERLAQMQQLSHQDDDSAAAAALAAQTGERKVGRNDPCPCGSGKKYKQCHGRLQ
Sialic acid-binding Ig-like lectin 9 (Homo sapiens), sequence (Q9Y336 whole entry): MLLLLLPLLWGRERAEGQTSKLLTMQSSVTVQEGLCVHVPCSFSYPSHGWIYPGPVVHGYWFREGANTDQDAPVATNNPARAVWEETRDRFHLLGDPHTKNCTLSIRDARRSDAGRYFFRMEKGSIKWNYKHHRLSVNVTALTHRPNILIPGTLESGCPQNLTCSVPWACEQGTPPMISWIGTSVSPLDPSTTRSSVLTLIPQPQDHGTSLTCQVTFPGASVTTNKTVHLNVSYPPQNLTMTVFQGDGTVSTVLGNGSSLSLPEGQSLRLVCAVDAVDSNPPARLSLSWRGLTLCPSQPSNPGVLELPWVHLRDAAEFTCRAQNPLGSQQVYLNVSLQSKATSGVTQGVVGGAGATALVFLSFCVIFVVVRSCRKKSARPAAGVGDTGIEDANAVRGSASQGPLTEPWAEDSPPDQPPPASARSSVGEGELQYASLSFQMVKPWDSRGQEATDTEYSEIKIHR

SMILES | Percent Effect [1] | Percent Effect [2] | Percent Effect [3] | Percent Effect [4] | Percent Effect (Trypanosoma cruzi) | Percent Effect [5] | Percent Effect [6] | Percent Effect (Homo sapiens) | Percent Effect [7] | Percent Effect [8] | Percent Effect [9]
CCN(CC)C(=O)c1nnc2ccc(N3CCOCC3)cc2n1 | -7.46% | 9.33% | -17.9% | 3.43% | 7.27% | -7.57% | 14.1% | 11.4% | 3.17% | 12.8% | -14.1%
O=C(c1ccc(NC2CC2)nc1)N1CCCC(n2cccn2)C1 (stereo unspecified) | -6.81% | 5.26% | -1.25% | 1.67% | -4.51% | 2.3% | 3.51% | 18.5% | 0.49% | 7.32% | -0.025%
Cc1ncc(CNC(=O)Cc2ccc(Cl)cc2)c(C2CCCN2C)n1 (stereo unspecified) | -5.53% | -1.35% | 18.1% | 5% | -2.96% | -2.55% | 8.74% | 1.58% | -1.07% | -1.3% | 0.76%
Cc1noc(CN2CCN(Cc3cccs3)CC2)n1 | -0.284% | 15.6% | 3.17% | -3.65% | -5.24% | 4.27% | 0.845% | 22.4% | 6.8% | 19.5% | -5.19%
Cc1nnc2n1CCN(CCOc1ccccc1)C2 | -2.71% | -1.27% | 9.45% | -0.787% | -0.308% | 3.66% | 3.43% | 0.176% | 2.08% | 0% | -7.58%
Cc1csc(CN2CC[C@H]3C[C@H](c4nnc(C)[nH]4)O[C@@H]3C2)n1 | 1.54% | 16.4% | 0.599% | 0.797% | -0.397% | 2.4% | 9.33% | 17.3% | 3.12% | -102% | -5.22%
CC(C)N(C)CCCNC(=O)c1cnc(-c2ccccc2)nc1 | -6.93% | 21.6% | 1.03% | 23.6% | 6.75% | 7.2% | 8.67% | -4.42% | 4.3% | 18.5% | -10.6%
CC(C)NC(=O)[C@H]1C[C@@H]2[C@@H](C1)OCCN2Cc1cnn(C)c1 | -3.53% | 0% | 4.75% | 2.29% | -5.6% | -50% | 4.44% | -6.54% | 3.12% | 10% | -4.52%
Cc1cc(C)c(OCC(=O)NS(=O)(=O)c2cccnc2)c(C)c1 | -3.5% | 21.1% | -5.54% | 1.96% | 3.95% | -0.766% | 16% | 6.77% | 10.3% | 24.4% | -14%
COc1cccc2c1OCC(C(=O)N(C)CCCc1cnn(C)c1)C2 (stereo unspecified) | -3.02% | 0% | -14.1% | -2.21% | -6.27% | 3.64% | 4.79% | 12.6% | 0% | 7.5% | -4.59%
CN(C)c1cncc(C2CCN(C(=O)CO)CC2)n1 | -3.4% | 6.76% | 7.38% | 5.95% | 0.198% | 2.55% | 10.8% | 22% | 4.3% | 9.09% | -10.6%
